According to PubChem BioAssay AID1259421 (Broad Institute, 2018):
“And” between values parts separate entries of the source, which are not always exact repeats. Identical values can stand only once. In all, about 6,400 compounds went through this assay and about 610 (9.5%) were called active. Rule as the data show it: active = activity change below about -70%; inconclusive = no clear call, values can overlap the other calls; inactive = above that. Many of the other results were omitted from the sample, so actives are more common in it than they were. The source holds several records for some structures; these can differ, active in one and inactive in another. Where a SMILES comes first, the peptide text is derived from it.

Test: T. gondii ME49Luc in HeLa cells, luciferase assay, 72 h, no IFN-y (AID 1259421)
Conditions: stronger effect = lower value, concentration not given here
With `CN(C)C(=O)c1ccc(S(=O)(=O)c2ccc(NC(=O)C(C)(O)C(F)(F)F)c(Cl)c2)cc1` (stereo not drawn) the activity change, negative = inhibition was -6.06% (inactive). For `O=C(OC1C[C@@H]2CC3C[C@H](C1)N2CC3=O)c1c[nH]c2ccccc12` (stereo partly drawn), the activity change, negative = inhibition was -0.997% (inactive). In the case of `CCC(=O)NC1CCc2cccc(OC)c2C1` (stereo not drawn), the activity change, negative = inhibition is reported as 4.71% (inactive) and 6.93% (inactive). For `COc1cc(O)ccc1C(C)=O`, the activity change, negative = inhibition was -6.96% (inactive). For `COc1c(C)c2c(c(O)c1C/C=C(\C)CCC(=O)OCCN1CCOCC1)C(=O)OC2`, the activity change, negative = inhibition was -75.2% (active) and -92% (active). For `COc1ccc(C(=O)CCC(=O)O)c2ccccc12`, the activity change, negative = inhibition was 2.31% (inactive). In the case of `CCc1c2c(nc3ccc(OC(=O)N4CCC(N5CCCCC5)CC4)cc13)-c1cc3c(c(=O)n1C2)COC(=O)[C@]3(O)CC`, the activity change, negative = inhibition is reported as 8.52% (inactive). For `COC(=O)[C@H](NC(=O)c1cc(-c2ccccc2)nc2ccccc12)c1ccccc1`, the activity change, negative = inhibition was 9.5% (inactive) and 19.2% (inactive). With `CN([NH2+][O-])c1cc(O)ccc1O` the activity change, negative = inhibition was 11.6% (inactive). In the case of `C[C@@H](O)CNC(C)(C)CC(=O)N[C@@H]1CCc2ccccc2N(Cc2ccc(-c3ccccc3-c3nn[nH]n3)cc2)C1=O`, the activity change, negative = inhibition is reported as 8.07% (inactive). In the case of `N#Cc1ccc(NCCNCC(=O)N2CCC[C@H]2C#N)nc1`, the activity change, negative = inhibition is reported as -0.604% (inactive). For `Oc1cc(O)c2c(c1)O[C@H](c1ccc(O)c(O)c1)[C@@H](O)C2`, the activity change, negative = inhibition was 6.21% (inactive) and -16.6% (inactive). In the case of `COc1cc2nc(N3CCN(C(=O)c4ccco4)CC3)nc(N)c2cc1OC`, the activity change, negative = inhibition is reported as 0.803% (inactive) and 4.94% (inactive). With `Nc1ncnc2c1c(-c1cccc(OCc3ccccc3)c1)cn2C1CC(CN2CCC2)C1` (stereo not drawn) the activity change, negative = inhibition was -81.2% (active). With `O=c1cc(-c2ccccc2)oc2cc(O)ccc12` the activity change, negative = inhibition was 60.2% (inactive). In the case of `CC(C)(C)N1CCC(c2ccccc2)(c2ccccc2)CC1`, the activity change, negative = inhibition is reported as 14.2% (inactive). In the case of `CC(=O)O[C@H]1C[C@@H](OC(C)=O)C(C)(C)C2C[C@@H](OC(C)=O)[C@]3(C)C(CC[C@@]4(C)[C@H](c5ccoc5)OC(=O)[C@H]5O[C@]543)[C@]21C` (stereo partly drawn), the activity change, negative = inhibition is reported as 0.452% (inactive). In the case of `CC(C)c1ccc2c(c1)C(N1CCN(CCO)CC1)Cc1ccc(F)cc1S2` (stereo not drawn), the activity change, negative = inhibition is reported as -37.4% (inactive). In the case of `CCCCCCOc1nsnc1C1=CCCN(C)C1`, the activity change, negative = inhibition is reported as -26.8% (inactive). In the case of `Cc1ccccc1N1CCN(S(=O)(=O)CC23CCC(C[C@@H]2NC(=O)[C@@H](N)CCS(C)(=O)=O)C3(C)C)CC1` (stereo partly drawn), the activity change, negative = inhibition is reported as 1.28% (inactive) and 5.87% (inactive). In the case of `O=c1[nH]cnc2ccccc12`, the activity change, negative = inhibition is reported as 0.966% (inactive) and 1.04% (inactive). With `CN(CCc1ccc(Cl)c(Cl)c1)CCN1CCCC1` the activity change, negative = inhibition was 14.6% (inactive). For `NC1(C(=O)N[C@@H](CCO)c2ccc(Cl)cc2)CCN(c2ncnc3[nH]ccc23)CC1`, the activity change, negative = inhibition was 9.43% (inactive). For `C[C@H](N)C(=O)N[C@@H](CCC(N)=O)C(=O)O` (H-Ala-Gln-OH), the activity change, negative = inhibition was 3.92% (inactive). In the case of `Cc1cn([C@H]2O[C@@H](CO)[C@H](O)[C@@H]2F)c(=O)[nH]c1=O`, the activity change, negative = inhibition is reported as 14.2% (inactive). With `C=CC(=O)Nc1cccc(Nc2nc(Nc3ccc(Oc4ccnc(C(=O)NC)c4)cc3)ncc2F)c1` the activity change, negative = inhibition was -38.8% (inactive). In the case of `COc1ccccc1C1(O)CCN(CCCn2c3ccccc3c3ccccc32)CC1`, the activity change, negative = inhibition is reported as -73.1% (active) and -52.5% (inactive). In the case of `CC(C)C[C@H](NC(=O)[C@@H](O)[C@H](N)Cc1ccccc1)C(=O)O`, the activity change, negative = inhibition is reported as -0.518% (inactive) and 15% (inactive). For `CC(=O)[C@@]1(O)CCC2C3C[C@H](C)C4=CC(=O)C=CC4(C)[C@@]3(F)[C@@H](O)C[C@@]21C` (stereo partly drawn), the activity change, negative = inhibition was 10% (inactive) and 7.34% (inactive). In the case of `C=C1CC2C3C=C(C)C4=CC(=O)CC[C@]4(C)C3CC[C@]2(C)[C@@]1(OC(C)=O)C(C)=O` (stereo partly drawn), the activity change, negative = inhibition is reported as 10.5% (inactive) and -22.4% (inactive). With `Cc1cc(I)ccc1Nc1c(C(=O)NOCC2CC2)cc(F)c(F)c1F` the activity change, negative = inhibition was -58.9% (inactive) and -87.6% (active). In the case of `C[N+](C)(C)CC(O)CC(=O)O` (stereo not drawn), the activity change, negative = inhibition is reported as -0.966% (inactive). In the case of `C[C@]12CCC(=O)C=C1[C@@H]1C[C@@H]1[C@H]1[C@@H]3[C@@H]4C[C@@H]4[C@@]4(CCC(=O)O4)[C@@]3(C)CC[C@@H]12`, the activity change, negative = inhibition is reported as -75.7% (active) and -36.5% (inactive). In the case of `COc1cc(OC)c(/C=C/S(=O)(=O)Cc2ccc(OC)c(NCC(=O)O)c2)c(OC)c1`, the activity change, negative = inhibition is reported as -46.4% (inactive). In the case of `CC1(C)CC[C@]2(C(=O)O)CC[C@]3(C)C(=CC[C@@H]4[C@@]5(C)CC[C@H](O)C(C)(C)[C@@H]5CC[C@]43C)[C@@H]2C1`, the activity change, negative = inhibition is reported as -38.2% (inactive) and 16.6% (inactive). With `COc1cc(F)c(C(C)C)cc1-c1ccc(C(F)(F)F)cc1CN1C(=O)O[C@H](c2cc(C(F)(F)F)cc(C(F)(F)F)c2)[C@H]1C` the activity change, negative = inhibition was 13.2% (inactive). For `CC(=O)O[C@]1(C(C)=O)CCC2C3C=C(Cl)C4=CC(=O)CC[C@]4(C)C3CC[C@@]21C` (stereo partly drawn), the activity change, negative = inhibition was 2.15% (inactive) and -3.18% (inactive). With `O=Nc1c(-c2c(O)[nH]c3cc(Br)ccc23)[nH]c2ccccc12` the activity change, negative = inhibition was -87.9% (active). For `CC(=O)O[C@]1(C(C)=O)CCC2C3C=C(C)C4=CC(=O)CC[C@]4(C)C3CC[C@@]21C` (stereo partly drawn), the activity change, negative = inhibition was 9.66% (inactive). For `O=c1[nH]nc(Sc2ncc([N+](=O)[O-])s2)n1-c1ccc2c(c1)OCCO2`, the activity change, negative = inhibition was 34.4% (inactive). With `Cc1cccc(-c2[nH]c(C(C)(C)C)nc2-c2ccc3nccnc3c2)n1` the activity change, negative = inhibition was -81% (active). For `COC(=O)C1CC2=CC(=O)CCC2(C)C23OC2CC2(C)C(CCC24CCC(=O)O4)C13` (stereo not drawn), the activity change, negative = inhibition was 3.98% (inactive). In the case of `CN(C)C(=O)C(=O)c1cn(C)c2cc(Cl)c(C(=O)N3CCC(Cc4ccc(F)cc4)CC3)cc12`, the activity change, negative = inhibition is reported as -34.4% (inactive).
